Targets with a hit are over-represented here; the source holds about 7,900 in all. About 0.6% of all pairs of compound and target were hits. Unmarked numbers belong to inactive results.

This is an account of results in the supplement of paper PMC10849652.

Assay in all cases: log2 fold change, soluble protein after heating vs DMSO (PISA); higher = thermal stabilisation; K562 cells, 10 uM, 30 min; active = over 0.2 and 3.5 SD of the protein, either way, in both replicates (recomputed)
In one assay the target is YAE1 (UniProt Q9NRH1). The gist of the method:
(§1)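 Values are thermal stability changes relative to control samples and are taken from duplicates. They are stated as log2 fold changes. Before quantification by TMTpro 16plex LC-MS/MS with equalised channel sums, K562 cells at 2×10^6 cells/mL were treated with 10 μM compound for 30 min, heated in aliquots for 3 min across 48°C-58°C, pooled, extracted in PBS with 0.5% NP-40 at 4°C, and centrifuged at 21,000xg for 90 min to give the soluble supernatant.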

For another assay, the target named is YBX1 (UniProt P67809). Summed up: as §1
The target of another assay is YES1 (UniProt P07947). The gist of the method: as §1
In the next assay the target is YIPF4 (UniProt Q9BSR8). Summed up: as §1
Another assay addresses YIPF5 isoform 3 (UniProt Q969M3). The gist of the method:
as §1

The target in the next assay is YIPF6 (UniProt Q96EC8). The gist of the method:
as §1

For another assay, the target named is YLPM1 (UniProt P49750). The gist of the method:
as §1

In the next assay the target is YOD1 (UniProt Q5VVQ6). The gist of the method: as §1
The next assay deals with YPEL5 (UniProt P62699). The gist of the method:
as §1

YIPF6, sequence (Q96EC8 whole entry, looked up): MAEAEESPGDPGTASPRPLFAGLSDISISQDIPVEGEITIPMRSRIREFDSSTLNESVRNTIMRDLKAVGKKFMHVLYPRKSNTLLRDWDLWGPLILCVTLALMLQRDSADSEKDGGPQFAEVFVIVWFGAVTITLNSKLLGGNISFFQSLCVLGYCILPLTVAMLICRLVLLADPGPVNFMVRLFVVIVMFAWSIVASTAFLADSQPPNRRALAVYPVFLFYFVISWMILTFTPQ
YBX1, sequence (P67809 whole entry, looked up): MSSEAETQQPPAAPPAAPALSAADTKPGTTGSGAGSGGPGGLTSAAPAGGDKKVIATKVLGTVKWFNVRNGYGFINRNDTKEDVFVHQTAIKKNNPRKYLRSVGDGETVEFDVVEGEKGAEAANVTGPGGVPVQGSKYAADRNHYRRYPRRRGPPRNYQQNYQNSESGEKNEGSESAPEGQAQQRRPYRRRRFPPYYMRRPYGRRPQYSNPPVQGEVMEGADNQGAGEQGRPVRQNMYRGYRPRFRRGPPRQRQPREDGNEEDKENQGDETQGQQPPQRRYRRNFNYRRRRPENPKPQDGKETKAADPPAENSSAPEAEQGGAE
YIPF4, sequence (Q9BSR8 whole entry, looked up, canonical isoform): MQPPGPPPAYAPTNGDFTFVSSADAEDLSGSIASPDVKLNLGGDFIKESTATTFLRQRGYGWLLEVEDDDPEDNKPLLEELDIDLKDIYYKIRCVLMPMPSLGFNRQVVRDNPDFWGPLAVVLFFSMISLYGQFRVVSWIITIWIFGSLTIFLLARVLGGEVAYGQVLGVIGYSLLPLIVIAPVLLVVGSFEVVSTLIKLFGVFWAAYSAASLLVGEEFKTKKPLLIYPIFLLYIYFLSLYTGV
YIPF5 isoform 3, sequence (Q969M3 whole entry, looked up, canonical isoform): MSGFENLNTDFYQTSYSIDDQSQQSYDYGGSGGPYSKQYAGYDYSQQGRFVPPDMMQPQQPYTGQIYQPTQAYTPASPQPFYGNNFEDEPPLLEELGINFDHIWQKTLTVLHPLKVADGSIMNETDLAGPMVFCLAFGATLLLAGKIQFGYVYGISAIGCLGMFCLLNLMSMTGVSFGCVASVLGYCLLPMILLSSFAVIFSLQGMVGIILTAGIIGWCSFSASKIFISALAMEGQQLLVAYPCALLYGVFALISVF
YPEL5, sequence (P62699 whole entry, looked up): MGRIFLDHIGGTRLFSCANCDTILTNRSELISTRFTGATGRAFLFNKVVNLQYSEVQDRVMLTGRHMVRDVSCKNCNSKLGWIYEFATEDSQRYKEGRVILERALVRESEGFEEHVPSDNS
YAE1, sequence (Q9NRH1 whole entry, looked up): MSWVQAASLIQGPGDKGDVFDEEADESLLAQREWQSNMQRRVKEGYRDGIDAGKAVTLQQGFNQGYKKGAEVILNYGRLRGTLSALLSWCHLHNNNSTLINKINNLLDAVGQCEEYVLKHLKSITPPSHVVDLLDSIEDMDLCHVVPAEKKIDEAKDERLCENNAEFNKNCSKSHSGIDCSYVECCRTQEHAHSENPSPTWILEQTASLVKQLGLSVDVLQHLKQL
YOD1, sequence (Q5VVQ6 whole entry, looked up): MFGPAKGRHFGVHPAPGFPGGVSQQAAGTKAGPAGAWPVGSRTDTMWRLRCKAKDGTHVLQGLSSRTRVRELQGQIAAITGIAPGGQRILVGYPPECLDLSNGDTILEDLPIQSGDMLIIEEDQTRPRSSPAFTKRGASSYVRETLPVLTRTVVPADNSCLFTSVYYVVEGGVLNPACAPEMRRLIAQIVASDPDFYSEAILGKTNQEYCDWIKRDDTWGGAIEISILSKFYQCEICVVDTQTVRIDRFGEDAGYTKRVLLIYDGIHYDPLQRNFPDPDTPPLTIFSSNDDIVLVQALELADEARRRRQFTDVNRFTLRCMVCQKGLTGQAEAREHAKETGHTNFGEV
YES1, sequence (P07947 whole entry, looked up): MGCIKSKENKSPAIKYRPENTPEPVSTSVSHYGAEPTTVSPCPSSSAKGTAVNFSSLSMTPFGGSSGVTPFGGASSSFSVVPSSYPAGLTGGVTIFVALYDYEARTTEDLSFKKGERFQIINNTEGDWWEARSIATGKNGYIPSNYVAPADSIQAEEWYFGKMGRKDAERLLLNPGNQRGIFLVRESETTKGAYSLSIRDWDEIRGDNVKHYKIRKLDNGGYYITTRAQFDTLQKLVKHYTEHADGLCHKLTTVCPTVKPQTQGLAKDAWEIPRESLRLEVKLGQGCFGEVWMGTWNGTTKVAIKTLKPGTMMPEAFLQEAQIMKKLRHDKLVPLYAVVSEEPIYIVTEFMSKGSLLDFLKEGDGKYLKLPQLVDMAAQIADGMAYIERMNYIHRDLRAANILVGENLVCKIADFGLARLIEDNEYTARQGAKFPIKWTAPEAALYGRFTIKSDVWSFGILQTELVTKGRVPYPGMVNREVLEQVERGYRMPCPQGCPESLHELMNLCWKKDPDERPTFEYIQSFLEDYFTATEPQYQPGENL
YLPM1, sequence (P49750 whole entry, looked up): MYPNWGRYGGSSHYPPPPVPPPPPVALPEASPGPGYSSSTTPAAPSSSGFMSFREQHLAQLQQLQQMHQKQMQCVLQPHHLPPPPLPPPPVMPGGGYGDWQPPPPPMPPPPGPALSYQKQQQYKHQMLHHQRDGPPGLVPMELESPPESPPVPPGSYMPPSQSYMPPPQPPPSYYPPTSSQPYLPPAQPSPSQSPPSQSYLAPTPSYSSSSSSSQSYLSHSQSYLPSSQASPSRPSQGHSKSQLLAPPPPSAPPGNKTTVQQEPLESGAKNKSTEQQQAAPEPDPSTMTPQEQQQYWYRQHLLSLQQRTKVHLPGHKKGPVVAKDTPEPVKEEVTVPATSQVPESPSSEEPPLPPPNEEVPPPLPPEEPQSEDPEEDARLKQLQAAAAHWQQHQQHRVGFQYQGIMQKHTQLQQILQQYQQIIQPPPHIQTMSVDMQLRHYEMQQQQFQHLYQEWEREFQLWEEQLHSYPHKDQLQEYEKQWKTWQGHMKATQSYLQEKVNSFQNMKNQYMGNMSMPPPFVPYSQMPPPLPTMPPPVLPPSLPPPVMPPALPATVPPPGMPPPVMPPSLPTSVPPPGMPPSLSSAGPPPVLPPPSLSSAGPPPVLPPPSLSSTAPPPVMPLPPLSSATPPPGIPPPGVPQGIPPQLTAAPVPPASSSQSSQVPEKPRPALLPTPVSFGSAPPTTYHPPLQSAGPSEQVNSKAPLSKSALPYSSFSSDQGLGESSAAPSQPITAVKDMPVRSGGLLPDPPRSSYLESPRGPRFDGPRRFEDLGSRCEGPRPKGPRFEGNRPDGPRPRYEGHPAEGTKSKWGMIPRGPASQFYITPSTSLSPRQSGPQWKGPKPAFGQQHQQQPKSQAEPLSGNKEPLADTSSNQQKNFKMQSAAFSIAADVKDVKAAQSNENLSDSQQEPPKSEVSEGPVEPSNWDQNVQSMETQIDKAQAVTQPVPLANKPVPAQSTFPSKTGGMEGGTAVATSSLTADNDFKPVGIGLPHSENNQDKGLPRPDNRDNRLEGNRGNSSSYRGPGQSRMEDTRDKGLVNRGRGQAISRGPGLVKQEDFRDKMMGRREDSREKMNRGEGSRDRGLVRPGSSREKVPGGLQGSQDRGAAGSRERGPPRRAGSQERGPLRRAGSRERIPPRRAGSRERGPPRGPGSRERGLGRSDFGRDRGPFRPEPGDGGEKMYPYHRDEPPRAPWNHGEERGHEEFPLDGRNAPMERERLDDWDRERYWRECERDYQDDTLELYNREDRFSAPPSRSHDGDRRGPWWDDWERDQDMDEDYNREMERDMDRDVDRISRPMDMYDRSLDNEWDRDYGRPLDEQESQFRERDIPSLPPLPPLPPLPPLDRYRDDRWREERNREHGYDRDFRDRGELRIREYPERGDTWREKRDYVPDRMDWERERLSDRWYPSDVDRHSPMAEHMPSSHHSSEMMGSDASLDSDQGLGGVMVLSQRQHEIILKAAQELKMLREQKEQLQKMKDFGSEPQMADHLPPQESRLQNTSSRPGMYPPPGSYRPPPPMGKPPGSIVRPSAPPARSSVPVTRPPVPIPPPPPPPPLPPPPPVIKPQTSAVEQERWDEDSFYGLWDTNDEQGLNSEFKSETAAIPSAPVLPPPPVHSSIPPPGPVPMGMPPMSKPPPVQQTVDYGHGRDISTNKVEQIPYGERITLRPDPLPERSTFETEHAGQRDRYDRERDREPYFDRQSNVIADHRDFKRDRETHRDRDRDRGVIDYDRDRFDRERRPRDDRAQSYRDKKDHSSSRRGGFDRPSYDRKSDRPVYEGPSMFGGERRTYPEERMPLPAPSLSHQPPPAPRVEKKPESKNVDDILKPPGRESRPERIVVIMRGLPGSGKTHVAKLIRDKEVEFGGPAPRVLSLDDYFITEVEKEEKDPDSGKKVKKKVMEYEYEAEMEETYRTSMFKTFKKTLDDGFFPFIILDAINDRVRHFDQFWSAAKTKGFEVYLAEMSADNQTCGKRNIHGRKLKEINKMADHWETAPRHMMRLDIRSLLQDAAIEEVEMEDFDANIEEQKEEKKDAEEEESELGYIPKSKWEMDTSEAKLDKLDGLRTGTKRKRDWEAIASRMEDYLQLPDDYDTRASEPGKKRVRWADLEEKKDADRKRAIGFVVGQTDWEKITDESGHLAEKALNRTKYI

In the case of `C#Cc1cccc(Nc2ncnc3cc(OCCOC)c(OCCOC)cc23)c1` [erlotinib], the log2 fold change with YAE1 was 0.055; in the assay with YBX1 it was -0.173; in the assay with YES1 it was -0.145; with YIPF4, 0.004; in the assay with YIPF5 isoform 3 it was 0.011; with YIPF6 it was -0.017. The log2 fold change with YLPM1 is 0.084; in the assay with YOD1 it was 0.064; with YPEL5 it was 0.049.

Consider `CCn1c(C(=O)N(C2CC2)C2CC2)cc2c3c(ncn3C)c(Nc3cc(C)n(C)n3)nc21`, for which the log2 fold change with YAE1 was -0.018; with YBX1 it was -0.016; with YES1 it was -0.243; in the assay with YIPF4, 0; in the assay with YIPF5 isoform 3, -0.01; with YIPF6, 0.022. The log2 fold change with YLPM1 was -0.077; in the assay with YOD1, -0.014; with YPEL5, 0.027.

Regarding `NC1(c2ccc(-c3nc4ccn5c(=O)[nH]nc5c4cc3-c3ccccc3)cc2)CCC1`, the log2 fold change with YAE1 was 0.086; in the assay with YBX1, 0.306; with YES1, -0.012; with YIPF4, -0.01; in the assay with YIPF5 isoform 3, 0.017; in the assay with YIPF6, -0.024. Besides, the log2 fold change with YLPM1 was -0.046; with YOD1, -0.138; with YPEL5 it was -0.026.

Turning to `CC[C@H](C)n1cc(C)c2c(C(=O)NCc3c(C)cc(C)[nH]c3=O)cc(-c3ccc(N4CCNCC4)nc3)cc21`, the log2 fold change was 0.02 in the assay with YAE1; -0.063 in the assay with YBX1; 0.112 with YES1; -0.016 with YIPF4; -0.041 with YIPF5 isoform 3; -0.039 in the assay with YIPF6. The log2 fold change with YLPM1 is 0.067; with YOD1 it was 0.081; with YPEL5, 0.109.

With `Cn1cc(-c2ccc3nnc(C(F)(F)c4ccc5ncccc5c4)n3n2)cn1`, the log2 fold change with YAE1 is 0.043; in the assay with YBX1, -0.136; with YES1 it was 0.008; with YIPF4, 0.108; in the assay with YIPF5 isoform 3, 0.12; with YIPF6, 0.032. Also, the log2 fold change with YLPM1 was 0.031; with YOD1, 0.057; with YPEL5 it was -0.071.

`Cc1ccc(NC(=O)c2cccc(N(C)C)c2)cc1NC(=O)c1ccc(O)cc1`: the log2 fold change with YAE1 is 0.009; with YBX1, 0.011; with YES1, 0.037; with YIPF4, 0.025; in the assay with YIPF5 isoform 3, -0.138; in the assay with YIPF6, 0.024. Further, the log2 fold change in the assay with YLPM1 was -0.023; in the assay with YOD1 it was -0.028; with YPEL5, 0.081.

Turning to `c1cn2cc(-c3ccc4cn[nH]c4c3)nc(Nc3ccc(N4CCOCC4)cc3)c2n1` [entospletinib], the log2 fold change is -0.07 with YAE1; 0.162 with YBX1; -0.219 with YES1; -0.015 with YIPF4; -0.161 with YIPF5 isoform 3; -0.046 with YIPF6. Also, the log2 fold change in the assay with YLPM1 was -0.105; in the assay with YOD1 it was -0.013; with YPEL5, 0.009.

Turning to `Nc1ccccc1NC(=O)c1ccc(CNC(=O)OCc2cccnc2)cc1` [entinostat], the log2 fold change with YAE1 is 0.011; in the assay with YBX1, -0.073; in the assay with YIPF4 it was -0.04; with YIPF5 isoform 3 it was -0.05; with YIPF6, 0.228; with YLPM1, -0.064. Further, the log2 fold change is -0.143 in the assay with YOD1 and -0.187 with YPEL5.

As to `C=CC(=O)N1CCC[C@@H](n2nc(-c3ccc(Oc4ccccc4)cc3)c3c(N)ncnc32)C1` [ibrutinib], the log2 fold change is -0.008 in the assay with YAE1; 0.103 in the assay with YBX1; 0.188 in the assay with YES1; 0.009 with YIPF4; -0.005 with YIPF5 isoform 3; -0.001 with YIPF6. For the same compound, the log2 fold change in the assay with YLPM1 was -0.117; with YOD1 it was -0.016; with YPEL5 it was 0.054.

Take `O=C(CCCCCCC(=O)Nc1ccccc1)NO` [vorinostat]: the log2 fold change was 0.044 in the assay with YAE1; -0.056 in the assay with YBX1; 0.069 with YES1; -0.046 with YIPF4; 0.156 with YIPF5 isoform 3; -0.035 in the assay with YIPF6. Further, the log2 fold change is 0.024 in the assay with YLPM1, 0.033 with YOD1 and 0.028 with YPEL5.

On to `COC(=O)N[C@@H](C)CNc1nccc(-c2cn(C(C)C)nc2-c2cc(Cl)cc(NS(C)(=O)=O)c2F)n1` [encorafenib], for which the log2 fold change was 0.007 with YAE1; 0.041 with YBX1; 0.242 with YES1; -0.038 in the assay with YIPF4; 0.012 in the assay with YIPF5 isoform 3; -0.042 with YIPF6. The log2 fold change in the assay with YLPM1 is 0.052; with YOD1 it was 0.02; in the assay with YPEL5, -0.001.

Regarding `Cc1nc(Nc2ncc(C(=O)Nc3c(C)cccc3Cl)s2)cc(N2CCN(CCO)CC2)n1` [dasatinib], the log2 fold change with YAE1 is 0.152; with YBX1 it was 0.167; in the assay with YES1, -0.737 (active); with YIPF4 it was 0.021; in the assay with YIPF5 isoform 3, 0.055; with YIPF6, 0.256. Besides, the log2 fold change in the assay with YLPM1 was -0.062; in the assay with YOD1, -0.115; with YPEL5 it was -0.004.

In the case of `CCCS(=O)(=O)Nc1ccc(F)c(C(=O)c2c[nH]c3ncc(-c4ccc(Cl)cc4)cc23)c1F` [vemurafenib], the log2 fold change with YAE1 is 0.019; in the assay with YBX1 it was -0.12; with YES1, -0.159; with YIPF4, 0.03; with YIPF5 isoform 3, -0.021; in the assay with YIPF6 it was -0.15. For the same compound, the log2 fold change in the assay with YLPM1 was 0.017; with YOD1, -0.001; with YPEL5, -0.068.
